Active and inactive are the calls of the source.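 Rule for the calls: active = growth inhibition above 50% at the single 2 µM test dose, taken to imply half-maximal potency below 2 µM; inactive = the rest.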
Experiment: antimalarial activity against Dd2 strain (AID 2302);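 note: 0% = DMSO untreated growth and 100% = chloroquine plus artemisinin killed control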
Settings: P. falciparum Dd2 in RBCs, LDH growth readout, 72 h; at 2 µM; hits give high values
For CCOC(=O)c1ccc(NC(=O)N(Cc2ccc(-c3cccc(CN4CCNCC4)c3)cc2)C2CCN(Cc3ccccc3)CC2)cc1, the growth inhibition was 55% (active).
For COc1ccc(O)c(C(=O)c2cc(C(=O)NCCc3ccccc3)c(=O)n(CCc3ccccc3)c2)c1, the growth inhibition was 18% (inactive).
In the case of Cc1nn(CC(O)Cn2c3ccc(Br)cc3c3cc(Br)ccc32)c(C)c1Br (stereo unspecified), the growth inhibition is reported as 81% (active).
For NC1CCN(c2nc(NCCCc3ccc(O)cc3)nc(NCc3cccc4ccccc34)n2)CC1, the growth inhibition was 2% (inactive).
For Cn1nccc1C(=O)NCCNCc1cccc(-c2ccc(-c3nc4ccccc4[nH]3)s2)c1, the growth inhibition was 94% (active).
For O=C(NC(Cc1ccccc1)C(=O)O)c1cc(=O)c2ccccc2o1 (stereo unspecified), the growth inhibition was 10% (inactive).
In the case of COc1cc(NC(=O)N2CCOC(CCN3CCC(c4ccccc4)CC3)(c3ccc(Cl)c(Cl)c3)C2)cc(OC)c1 (stereo unspecified), the growth inhibition is reported as 73% (active).
With CN(C)CCOc1ccc2c(c1)CN(C)CC2c1ccccc1 (stereo unspecified) the growth inhibition was -1% (inactive).
For CC(Cl)=CCc1c(C)[nH]c2c(ccc3ccccc32)c1=O, the growth inhibition was 96% (active).
For COc1ccc2ncc(F)c(CCN3CC[C@@H](CNCc4nc5c(cc4C)SCC(=O)N5)C3)c2n1, the growth inhibition was 42% (inactive).
In the case of CC1(C)[C@H]2CC[C@@H](CNc3nc(NCC(=O)Nc4ccc5ccccc5c4)nc(N4CCC(N5CCCC5)CC4)n3)[C@@H]1C2, the growth inhibition is reported as 20% (inactive).
For CCNc1cc(C(=O)N[C@@H](Cc2cccc(F)c2)[C@H](O)CNC(C)CCCC(C)C)cc(N2CCCCS2(=O)=O)c1 (stereo partly specified), the growth inhibition was 97% (active).
With C[C@@H]1CN(C(c2cccc(O)c2)c2cccc(C(=O)N(C)c3cccc(F)c3)c2)[C@@H](C)CN1C(c1cccc(O)c1)c1cccc(C(=O)N(C)c2cccc(F)c2)c1 (stereo partly specified) the growth inhibition was 85% (active).
For O=C(NCCCCCN1CCC(c2c[nH]c3ccccc23)C1)Nc1ccc(Cl)c(Cl)c1 (stereo unspecified), the growth inhibition was 19% (inactive).
With CC(Cc1ccc(OCCN2CCN(c3ccc(Cl)cc3)CC2)cc1)NCC(O)c1cccc(C(F)(F)F)c1 (stereo unspecified) the growth inhibition was 96% (active).
In the case of COc1ccc2c(c1)ncn2-c1cc(OCc2ccncc2Br)c(C(N)=O)s1, the growth inhibition is reported as 50% (active).
With CC(C)N1CCN(CCCCNc2c3ccccc3nc3ccccc23)CC1 the growth inhibition was -4% (inactive).
With N#Cc1ccc2c(c1)CCN(CCC1CCC(NC(=O)c3cc4ccc(Br)cc4[nH]3)CC1)C2 (stereo unspecified) the growth inhibition was 17% (inactive).
With COc1ccccc1CNc1nc(Nc2ccccc2C)nc2ccccc12 the growth inhibition was 67% (active).
With CNC(=O)NC1CCN(Cc2c(-c3cccs3)nc3ccccc3c2C(=O)N[C@@H](C)C2CCCCC2)CC1 the growth inhibition was 97% (active).
For N#Cc1cccc(NC(=O)Nc2ccc(-c3csc(-c4nc5ccccc5[nH]4)c3)cc2)c1, the growth inhibition was 97% (active).
In the case of COc1ccc2nccc(N3CCC(NCCNCc4ccc5c(n4)NC(=O)CO5)C3)c2n1 (stereo unspecified), the growth inhibition is reported as 47% (inactive).
In the case of Cn1c(NCc2cc(F)cc3c2OCOC3)nc2cc(Nc3ccnc(Nc4cccc(CS(C)(=O)=O)c4)n3)ccc21, the growth inhibition is reported as 100% (active).
With CC(=O)c1c[nH]c(C(=O)Nc2ccc(-c3cn4ccccc4n3)cc2)c1 the growth inhibition was 95% (active).
In the case of C=C1N(C)c2cc([N+](=O)[O-])c(N)cc2C1(C)C, the growth inhibition is reported as 83% (active).
In the case of CC(C)CCn1c(Sc2ccc(C#N)c([N+](=O)[O-])c2)nnc1-c1ccccc1Cl, the growth inhibition is reported as 38% (inactive).
